# A selection: hits, their analogues and other compounds. The true share with any hit is near 4.3%.
# TRPM1 prom inh – inhibitors of MITF-dependent TRPM1 promoter reporter, primary screen, cell-based, SK-MEL-5, single point, luciferase. SK-MEL-5 TRPM1 promoter luciferase, 24 h. inhibition, % at 12.5 µM. 330,000 compounds, 0.83% hits. AID 488899, 2010;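 active = mean inhibition across replicates of 60% or more, whatever share of single replicates reaches that level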
# Peg3 promoter – Peg3 promoter-driven luciferase inhibitors, primary screen, cell-based, HeLa, luciferase luminescence | AID 588405, 2011 | HeLa PEG-Prom luciferase reporter, overnight | inhibition, % at 20 µM | 360,000 compounds, 1.7% hits;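 active = inhibition of at least 50% at 20 µM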
# CHOP inh – inhibitors of CHOP promoter induction, primary screen, cell-based, unfolded protein response, luciferase reporter; CHO-K1 CHOP-promoter luciferase, tunicamycin-induced, 15-18 h; inhibition, % at 10 µM; 220,000 compounds, 3.8% hits; AID 2732, 2010;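 active = compounds that reduced the stress-induced luciferase reporter signal by more than about 70% of percent inhibition, limit read from the data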;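 note: 0% = tunicamycin plus vehicle and 100% = wells without tunicamycin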
# CF NFkB inh – inhibitors of PAF-induced NF-kB signaling, primary screen, cell-based, GFP fluorescence, uHTS. KKLEB NF-kB-GFP reporter, GFP fluorescence overnight. inhibition, % at 5 µM. 360,000 compounds, 0.86% hits;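 active = at least 50% inhibition at 5 µM, scaled per plate between neutral and stimulator controls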;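 note: PAF is a Pseudomonas aeruginosa culture filtrate used as stimulus; plate controls were PAF-stimulated DMSO wells for no effect and unstimulated DMSO wells for full effect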
# KKLEB cytotox – cytotoxicity in KKLEB CF airway cells, primary screen, cytotoxicity control for CF NF-kB inhibitor project, cell-based, uHTS, fluorescence assay plates; KKLEB CF airway cells viability, ATPlite luminescence, overnight; hits give low values; cells stimulated with P. aeruginosa culture filtrate; 360,000 compounds, 0.36% hits; activity change (cytotoxicity), % at 5 µM; AID 602141, 2011;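 active = corrected activity change at or below -50% at 5 µM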
# HIF-2a inh – HIF-2a reporter inhibitors, primary screen, luminescence, 786-0 RCC cells; 786-0 RCC cells HIF-2a reporter, luciferase luminescence, overnight; inhibition, % at 18.8 µM; 360,000 compounds, 0.72% hits;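 active = inhibition of the luminescence signal of 40% or more relative to plate controls, in a single-dose primary screen at 18.75 µM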
# CHOP confirm – retest of CHOP induction inhibitors, confirmation, cell-based. shares compounds with CHOP inh. CHO-CHOP promoter luciferase reporter, tunicamycin-induced, luminescence. inhibition, % at 10 µM. 2,100 compounds, 45% hits;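 active = mean of three repeat readings of reporter signal inhibition above a set limit, cut at about 70% in these data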;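 note: 0% = tunicamycin plus vehicle and 100% = wells lacking tunicamycin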
# The depositor's hits bear a star; . = not tested or not shown.
SMILES,TRPM1 prom inh,Peg3 promoter,CHOP inh,CF NFkB inh,KKLEB cytotox,HIF-2a inh,CHOP confirm
Cc1ccc(NNC(=S)Nc2ccc(C(C)C)cc2)c(C)c1,6,-21,106*,6,2,-41,16
CO/N=C(\CCC(=O)O)c1cccs1,6,1,-4,17,7,14,.
Cc1c(CCOC(=O)C23CC4CC(CC(C4)C2)C3)sc[n+]1Cc1ccccc1,6,1,-3,-6,-2,8,.
CCC(CC)c1nnc(NC(=O)c2cccc(S(=O)(=O)N3CCc4ccccc43)c2)s1,9,9,62,5,-1,3,.
O=C(NCc1cccs1)c1ccc(-c2ccc(F)c(F)c2)c2ccoc12,.,-102,.,-30,5,-179,.
O=C(CCCN1C(=O)/C(=C\c2ccccc2)SC1=S)Nc1ccc(O)cc1,16,83*,98*,10,-10,61*,18
CC(=O)NC(CC(=O)OC(C)C(=O)Nc1ncc(Cl)cc1Cl)c1ccccc1 (stereo not given),2,3,.,-2,0,14,.
Cc1sc2ncnc(SCC(=O)N3c4ccccc4Sc4ccc(Cl)cc43)c2c1C,-4,9,36,16,-5,27,.
CCN(CC(O)Cn1c2ccccc2c2ccccc21)S(=O)(=O)c1ccc(C)cc1 (stereo not given),-1,34,99*,4,5,31,35
CCOC(=O)c1sc(Nc2ccc(Br)cc2)nc1C,-50,-180,2,-11,2,-258,.
O=S(=O)(NCC(Nc1ccc(Cl)cc1)c1ccccc1)c1ccccc1 (stereo not given),3,33,99*,0,6,5,22
CCN(CC)Cc1c(O)ccc2occ(C(=O)c3ccc(OC)cc3)c12,-2,4,6,-5,4,29,.
Cc1ccc(NC(=O)Cn2c(O)c(N=NC(=O)c3cc4ccccc4cc3O)c3ccccc32)cc1,40,97*,97*,20,-35,-46,-21
COc1c(CC=C(C)C)cc(C2CC(=O)c3c(O)cc(O)cc3O2)cc1CC=C(C)C (stereo not given),-4,-15,104*,34,-15,-56,110*
CC(C)(C)c1ccc(OCC(=O)N/N=C/c2ccc(N3CCOCC3)cc2)cc1,-18,2,105*,-18,2,-20,65
O=C1NC(=S)S/C1=C\C=C\c1ccc([N+](=O)[O-])o1,90*,104*,105*,93*,-40,82*,117*
O=C1N=C2N(CCN3CCCCC3)c3ccccc3N2/C1=C\c1ccc([N+](=O)[O-])o1,.,.,107*,.,.,.,-27
Cc1cccc(OCCn2c(NC(=O)c3ccco3)nc3ccccc32)c1,14,-34,104*,3,-2,-77,-12
CN=c1scc(-c2ccc([N+](=O)[O-])cc2)n1/N=C/c1ccco1,-33,-94,2,-8,5,-95,.
CC1=C(C(=O)Nc2ccc(C)cc2C)C(c2ccc(Cl)cc2)n2nc(C(=O)OC(C)C)nc2N1 (stereo not given),12,29,105*,-6,-4,3,18
N=S(=O)(O)Cc1noc2ccccc12,.,.,4,.,.,.,.
COCCNC(=O)C1(C)CCCN(C(=O)c2cc(OC)c(OC)c(OC)c2)C1 (stereo not given),.,6,.,10,4,10,.
O=C(CCl)N1CCN2C(=O)c3ccccc3C12c1ccc(Cl)cc1 (stereo not given),56,87*,105*,19,1,20,113*
CC(C)(C)c1ccc(OCC(=O)N/N=C/C2CC=CCC2)cc1 (stereo not given),6,3,99*,-13,22,10,99*
COC(=O)c1cc(NC(=S)Nc2cc(Cl)cc(Cl)c2)cc(C(=O)OC)c1,-10,15,101*,14,-3,-2,99*
SMILES,TRPM1 prom inh,Peg3 promoter,CHOP inh,CF NFkB inh,KKLEB cytotox,HIF-2a inh,CHOP confirm
Cc1ccc(NC(=O)c2ccc(C#CC3(O)CCCCC3)cc2)cc1C,-2,0,101*,8,0,2,106*
COc1ccc(C(CC(=O)c2ccc3c(c2)OCO3)C(=O)O)cc1OC (stereo not given),.,2,.,4,0,9,.
CCOC(=O)c1c(-c2ccccc2)nnn1-c1nc(OCC)nc(N2CCCCC2)n1,17,53*,101*,4,10,9,62
CN(C(=O)COC(=O)c1ccc(=O)n(Cc2ccccc2)n1)C1CCCCC1,-2,-7,.,8,0,10,.
CN1C(=O)CSc2ccc(NC(=O)NCc3ccccc3)cc21,11,-7,12,11,-21,16,.
CCN(CC1COc2ccccc2O1)S(=O)(=O)c1ccc(C)cc1 (stereo not given),3,18,64,6,6,3,.
COC(=O)CCC(=O)N1CCC(CCC(=O)NCc2ccc(F)cc2)CC1,4,5,.,-7,18,22,.
CCOc1cc(/C=N/NC(=O)c2ccncc2)ccc1OC(=O)c1ccccc1,12,-16,.,-10,14,2,.
Nc1nonc1-c1nc2ccccc2n1Cc1ccc(F)cc1Cl,-8,12,100*,18,-18,14,-41
O=C(Nc1ccc(Oc2c(F)c(F)c(F)c(F)c2F)cc1)OC1CCN2Cc3ccccc3N=C12 (stereo not given),62*,109*,100*,-19,4,22,125*
Cc1cccc(Cn2cc(/C=C/[N+](=O)[O-])c3ccccc32)c1,19,48,102*,3,-5,36,-28
COc1ccc(N2C(=O)N3[C@H](c4ccc(Br)cc4)[C@@H]4C(=O)N(C(C)(C)C)C(=O)[C@@H]4[C@]3(Cc3ccccc3)C2=O)cc1,-7,-1,.,0,-5,9,.
S=c1[nH]nc(C2CCCCC2)n1/N=C/C(Cl)=C\c1ccccc1,1,-28,102*,-19,8,-1,29
Cc1cc(Br)ccc1NC(=O)CNC(=O)CSc1ncccn1,6,0,.,4,14,11,.
O=C(O)c1cc([N+](=O)[O-])ccc1N1CCCCC1,-11,-1,-2,-7,5,15,.

# Screening data as filed in PubChem BioAssay.
